# GPR151 ag = activators of human GPR151; Q8TDV0; PathHunter beta-arrestin GPR151 cells, luminescence; activation, % at 11.2 µM; 650,000 tested, 1% active; AID 1508602; in the data active = activation above about 4.9%;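 also: 0% = median of compound wells and 100% = cells with positive control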
# MITF inh = inhibitors of human MITF; O75030; AlphaScreen MITF homodimerization, bead proximity signal; 650,000 tested, 0.91% active; inhibition, % at 2.6 µM; in the data active = inhibition above about 50%;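 also: 0% = vehicle wells with protein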
# TEAD-YAP block = TEAD-YAP interaction inhibition. HEK-TIYL cells, TEAD-Gal4/YAP UAS-luciferase luminescence. inhibition, % at 9.12 µM. 640,000 tested, 1.4% active. AID 1259422; in the data active = inhibition above about 32%;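 also: 0% = median of test compound wells and 100% = reference inhibitor wells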
# FBW7 act = activators of human E3 ligase FBW7; normalized activity (activation), % at 26.1 µM; AID 1259310; 650,000 tested, 0.13% active; Q969H0; AlphaScreen FBW7–phospho-cyclin E peptide binding, activator screen; in the data active = normalized activity above about 1.9%;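 also: purified mutant Fbw7 with reduced substrate affinity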
# Target sequence (Q969H0 whole entry, looked up): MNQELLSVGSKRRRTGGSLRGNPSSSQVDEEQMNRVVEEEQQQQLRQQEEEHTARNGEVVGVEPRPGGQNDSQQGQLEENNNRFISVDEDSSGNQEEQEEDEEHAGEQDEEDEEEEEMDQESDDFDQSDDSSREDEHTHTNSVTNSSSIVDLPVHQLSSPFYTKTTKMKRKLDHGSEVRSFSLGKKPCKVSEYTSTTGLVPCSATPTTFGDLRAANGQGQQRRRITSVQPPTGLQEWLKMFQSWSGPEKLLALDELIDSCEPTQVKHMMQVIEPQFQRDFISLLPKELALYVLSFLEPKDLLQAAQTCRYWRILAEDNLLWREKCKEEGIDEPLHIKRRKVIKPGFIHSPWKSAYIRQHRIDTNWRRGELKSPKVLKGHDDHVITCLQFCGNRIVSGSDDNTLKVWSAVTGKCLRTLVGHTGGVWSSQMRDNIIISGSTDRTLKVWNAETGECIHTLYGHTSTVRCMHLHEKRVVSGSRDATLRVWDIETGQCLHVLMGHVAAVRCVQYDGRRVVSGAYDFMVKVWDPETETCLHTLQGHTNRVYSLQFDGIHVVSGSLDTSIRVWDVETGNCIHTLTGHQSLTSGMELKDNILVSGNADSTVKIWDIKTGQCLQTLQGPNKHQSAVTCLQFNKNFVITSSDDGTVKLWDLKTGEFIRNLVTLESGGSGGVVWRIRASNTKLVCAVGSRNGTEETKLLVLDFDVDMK
# * hit, by the source's call; ! = not confirmed by another sample. Sampled rows, rich in hits. Any-hit rate of the full collection: about 3.5%.
SMILES,GPR151 ag,MITF inh,TEAD-YAP block,FBW7 act
O=C1NC(=O)C(=Cc2ccc([N+](=O)[O-])o2)C(=O)N1,1.8,79.1*,4.4,-1.2
Clc1ccc(CCNCc2ccccn2)c(Cl)c1,-1.1,33.0,-5.0,0.0
O=C(COc1ccc(Br)cc1)N1CCN(Cc2ccccc2)CC1,0.3,39.5,3.1,0.1
COc1cc2c(cc1O)CC1c3c(cc(O)c(OC)c3-2)CCN1C (stereo not given),2.2,18.8,33.5*!,0.5
CCOC(=O)c1nc2ccccc2c(=O)n1-c1ccc(F)cc1,-1.3,8.2,6.6,0.0
CCN1CC2(COC)CCC(OC)C34C5C[C@]6(O)C(OC)C[C@@](OC(C)=O)(C5[C@H]6OC(=O)c5ccc(OC)cc5)[C@@H]([C@H](OC)C23)[C@@H]14 (stereo not given in full),-0.2,9.3,-1.3,0.0
Cc1cc(C)n2nc3c(c(C)cc(C)[n+]3-c3ccccc3)c2n1,0.9,15.7,33.4*,0.3
CSc1ccc(C(=O)C2CCCN(Cc3ccccn3)C2)cc1 (stereo not given),2.0,7.5,-1.0,0.0
COC1=CC(=O)O[C@H](/C=C/c2ccc3c(c2)OCO3)C1,0.6,0.6,77.9*,0.7
CCOc1ccc(N2C(=O)/C(=C/c3ccc(Br)o3)C(=O)NC2=S)cc1,-1.6,79.4*,9.8,-0.2
N#Cc1c(/N=C/c2c(O)n(Cc3ccco3)c(=O)[nH]c2=O)sc2c1CCCC2,0.8,53.1*,-6.8,-0.9
CCP(=O)(CC)Nc1cccc(C(F)(F)F)c1,1.3,7.8,7.7,0.4
CC(=O)Oc1ccc(/C=C/c2cc(OC(C)=O)cc(OC(C)=O)c2)cc1,-7.4,0.4,96.0*,-0.1
O=C1C(=O)c2ccccc2-c2ccccc21,1.2,16.3,99.0*,-0.9
COc1ccc2[nH]cc(CN(C)C)c2c1,2.2,8.7,12.4,0.6
COc1ccccc1CCNCc1cc(OC)c(OC)cc1OC,-2.1,28.0,1.5,0.1
CC1=[N+]([O-])C2(CC(C)(C)NC(C)(C)C2)NC1(C)C,0.2,11.9,6.1,0.1
COc1cc([C@@H]2c3cc4c(cc3[C@H](OC(C)=O)[C@H]3COC(=O)[C@@H]23)OCO4)cc(OC)c1OC,3.0,-6.1,52.0*,0.8
CN1C(=O)NC(=O)/C(=C/c2ccc(Br)o2)C1=O,0.6,70.9*,9.7,-0.4
O=C1NC(=O)C(=Cc2ccc(OCc3cccc(C(=O)O)c3)cc2)C(=O)N1,-7.7,-3.3,71.2*,-0.4
O=C(COc1ccccc1Cl)N1CCN(Cc2ccccc2)CC1,0.4,-0.4,-4.3,-0.2
O=C(c1ccccc1)C(CN1CCCC1)c1ccccc1 (stereo not given),0.0,0.0,54.4*,-0.1
CC(C)[C@]12O[C@H]1[C@@H]1O[C@]13[C@]1(O[C@H]1C[C@H]1C4=C(CC[C@@]13C)C(=O)OC4)[C@@H]2O,1.0,2.6,90.5*,0.0
Cc1cccc(CN2CCN(C(=O)COc3ccc(Cl)cc3)CC2)c1,-0.4,49.6,9.6,0.0
O=C(CN1CCCCCC1)c1ccccc1,0.0,-13.8,0.2,-0.1
SMILES,GPR151 ag,MITF inh,TEAD-YAP block,FBW7 act
O=C1NC(=S)N(c2cccc(F)c2)C(=O)/C1=C/c1ccc(Br)o1,-1.0,83.7*,4.1,-0.1
CCOC(=O)C(O)(c1ccc(NC(=O)NC2CCCCC2)cc1)C(F)(F)F (stereo not given),1.3,-15.6,-12.3,0.3
O=C(Oc1ccc([N+](=O)[O-])c2cccnc12)c1cccc(S(=O)(=O)N2CCOCC2)c1,1.1,71.5*,6.4,-1.1
CC(C)(C)CN1CCN(Cc2ccc(F)c(F)c2)C(CCO)C1 (stereo not given),0.3,-14.9,-5.3,0.0
O=C(Nc1cccc(C(F)(F)F)c1)c1cc(Cl)ccc1O,-0.9,4.5,78.3*,0.4
CN1CCN(Cc2cccc(F)c2)CC1,-0.2,41.2,-0.7,-0.5
COc1cccc(CCNCc2ccccc2[N+](=O)[O-])c1,0.0,41.0,-11.9,0.5
Nc1nnc(CCN(CCc2nnc(N)s2)[N+](=O)[O-])s1,0.5,-2.5,-3.0,0.1
COc1cc(C=C2C(=O)NC(=S)NC2=O)ccc1OCc1cccc(C(=O)O)c1,-7.8,-20.0,85.0*,-0.1
CSc1ccc(CN2CCN(C)CC2)cc1,0.8,20.8,3.0,-0.1
